# Compound activity as filed in PubChem BioAssay.
# DT40 TDP1 no CPT = qHTS for Inhibitors of human tyrosyl-DNA phosphodiesterase 1 (TDP1): qHTS in cells in absence of CPT; 15% of 420,000 active; DT40 Tdp1-/- hTDP1 cells, no CPT, ATP luminescence, 48 h; Potency, µM (titrated, usually from 46.2 µM), for the others: at the top dose activity change, negative = growth inhibition, actives largely listed as inhibitors; further: potency means the concentration at half of the fitted maximal effect; nearly all actives have a fitted effect of over 55% in size
#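 Seeded 400 DT40-hTDP1 cells/well (vehicle DMSO, no 20 nM CPT); pinned compounds; ≥48 hr at 37 °C; CellTiter-Glo luminescence as viability measure.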
# uPA generation = qHTS for Inhibitors of Cell Surface uPA Generation; cell surface uPA generation assay, qHTS; Potency, µM (titrated, usually from 38.3 µM), for the others: at the highest dose activity change, negative = inhibition, hits mostly inhibitors; 0.31% of 330,000 active; AID 540303, 2011; active means well fitted inhibition curve with a large enough effect; inconclusive means small, poorly fitted or top-dose-only effect; inactive means no such curve, though single readings can be large or run the other way; tested in mouse RAW 264.7 cells; further: potency means the concentration at half of the fitted maximal effect; nearly all actives have a fitted effect of over 55% in size
# HT1080NT lethal = qHTS for induction of synthetic lethality in tumor cells producing 2HG: qHTS for the HT-1080-NT fibrosarcoma cell line | HT-1080-NT fibrosarcoma viability, CellTiter-Glo ATP luminescence, 48 h | Potency, µM (top dose mostly 46.1 µM), for inactives: top-dose activity, negative = less viability, most hits filed as cytotoxic | 1.6% of 360,000 active | AID 686970, 2013;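 further: NT is the 2HG producing partner of a matched IDH1 knockdown line; potency means the concentration at half of the fitted maximal effect; 0% = DMSO-treated cells and -100% = media-only wells without cells; nearly all actives have a fitted effect of over 55% in size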
#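 Viability by CellTiter-Glo luminescence after 48 h compound exposure at 37C of HT-1080-NT cells (750/well, RPMI, 5% FBS). % activity scaled between DMSO wells and medium-only wells, then curve-fitted and categorized by curve class.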
# HT1080 IDH1KD tx = qHTS for induction of synthetic lethality in tumor cells producing 2HG: qHTS for the HT-1080-IDH1KD cell line; HT-1080 IDH1 knockdown viability, ATP luminescence, 48 h; Potency, µM (series often up to 46.1 µM), without a hit: top-dose activity, negative = toxicity, actives largely listed as cytotoxic; 2% of 360,000 active;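 further: potency means the concentration at half of the fitted maximal effect; 0% = DMSO wells and -100% = cell-free medium wells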
#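 Luminescent ATP read-out (CellTiter-Glo, 10 min at room temperature) after 48 h compound exposure at 37 °C gave viability of IDH1-knockdown HT-1080 cells. Activity was normalised to DMSO and cell-free wells, then fitted as concentration-response curves.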
# IL-1B inflam inh = qHTS for Inhibitors of Inflammasome Signaling: IL-1-beta AlphaLISA Primary Screen; AID 743279, 2014; 4.7% of 360,000 active; THP-1 LPS/ATP IL-1B secretion, AlphaLISA, 16 h; stronger effect = lower value; activity change, % at 57.5 µM; in the data active means activity change below about -50%; inconclusive means mostly about -30% to -49%
#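 THP-1 cells pretreated 1 hr with compounds (up to 57.5 uM final), then stimulated with LPS (250 ng/mL final) plus ATP (1.25 mM final); secreted IL-1B measured by AlphaLISA after 16 hr, decreased signal indicating inhibition.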
# TDP1 cell CPT = qHTS for Inhibitors of human tyrosyl-DNA phosphodiesterase 1 (TDP1): qHTS in cells in presence of CPT; chicken DT40 Tdp1-/-;hTDP1 cells + 20 nM CPT, ATP luminescence, 48 h; Potency, µM (titrated, usually from 46.2 µM), for the others: top-dose activity change, negative = growth inhibition, usual class: inhibitors; 12% of 420,000 active; further: potency means the concentration at half of the fitted maximal effect; nearly all actives have a fitted effect of over 55% in size
#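 Chicken DT40 Tdp1-/- cells complemented with human TDP1, 400 cells/well, exposed to compounds plus 20 nM camptothecin for at least 48 h at 37 C; viability read as ATP content by CellTiter-Glo luminescence.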
# Starred values were filed as active, the others as inactive; ? = inconclusive; / = no result shown; [ ] = remark or other dose. Sampled rows, rich in hits. Any-hit rate of the full collection: about 19%. Unless noted, the call rests on the fitted dose curve; in most records, active means well fitted curve in the direction sought with a large enough effect; inconclusive means small, poorly fitted or top-dose-only effect, or another doubt; inactive means no such curve, though single readings can be large; an effect the other way counts as inactive or inconclusive. Unless noted, on the % scale 0 is the no-effect control and ±100 the full control effect.
SMILES,DT40 TDP1 no CPT,uPA generation,HT1080NT lethal,HT1080 IDH1KD tx,IL-1B inflam inh,TDP1 cell CPT
CCCS(=O)(=O)NCc1c(C)ncc2c1CCN(C(=O)c1ccc(Cl)cc1)C2,-16%,/,/,/,/,-3%[9.04 µM]
O=C(Cn1nnc2ccccc21)NNC(=O)c1ccccc1,-15%,2%,7%,?,-2,3%
N#CC(c1ccc(Cl)cc1)c1c(Cl)cc(-n2ncc(=O)[nH]c2=O)cc1Cl (stereo not drawn),0%,/,/,/,/,1%
COC(=O)C1CCN(C(=O)CN2C(=O)c3ccccc3S2(=O)=O)CC1,-3%,1%,?,9%,-20,?
COc1cc(/C=N/Nc2ccccc2[N+](=O)[O-])cc(OC)c1O,6.5µM*,2%,-19%,-22%,1,?
CCCn1ncc(CN2CCC(n3nccc3NC(=O)CCc3ccccc3)CC2)c1C,0%,5%,4%,10%,0,4%
Cc1noc(-c2ccc(NCc3ccccc3)c([N+](=O)[O-])c2)n1,?,/,/,/,/,18µM*
COc1ccc(C)cc1NC(=O)Cn1c(=O)oc2cc(S(=O)(=O)N3CCCCCC3)ccc21,12µM*,/,/,/,/,16µM*
COc1cccc(-c2nnc(NC(=O)c3ccc(S(=O)(=O)N4CCOCC4)cc3)o2)c1,12µM*,-5%,-14%,-22%,31,23µM*
OC[C@H]1O[C@@H](n2cnc3c(=S)nc[nH]c32)[C@H](O)[C@@H]1O,11µM*,/,/,/,/,12µM*
O=C(N=Nc1c(O)n(Cc2ccccc2)c2ccccc12)c1cc2ccccc2cc1O,15µM*,0%,-6%,-3%,1,?
CN1C(=O)C2(c3ccccc31)N(c1cccc(C(F)(F)F)c1)C(=O)CS2(=O)=O (stereo not drawn),-14%,/,/,/,/,-25%
CCC(=O)c1ccc(OCc2ccc(C(=O)c3ccccc3)cc2)cc1,8.2µM*,3%,-15%,?,-136*,6.5µM*
COC(=O)/C=C/C(=O)N1CCN(c2ccccc2)CC1,3%,-12%,19%,21%,-91*,10%
COCCN(C(=O)COC(=O)/C=C/c1ccc(SC)cc1)c1c(N)n(Cc2ccccc2)c(=O)[nH]c1=O,-4%,-3%,7%,8%,35,-19%
Cn1cc(CN2CCCC(C(=O)Nc3cccc(-c4cc5ccccc5[nH]4)c3)C2)cn1 (stereo not drawn),?,-4%,?,29µM*,-92*,?
NC(=O)c1cccc(-c2coc3c(C(=O)NCCc4ccccc4)cccc23)c1,?,/,-5%,-22%,6,?
NC(=O)c1nsc(C(=O)N(CC(=O)NC2CCCCC2)c2ccc(Cl)cc2)c1N,?,-3%,-17%,-3%,3,?
O=[N+]([O-])c1cccc(/C=N/Nc2nnc(-c3ccccc3)c(-c3ccccc3)n2)c1,9.2µM*,16%,3%,-2%,19,9.2µM*
Cc1nnc(NC(=O)C2CCN(S(=O)(=O)c3ccc(F)c(Cl)c3)CC2)o1,7%,1%,-3%,-12%,7,-2%
Cc1ccc(CNC(=O)Cc2c(C)c3cc4c(C)coc4cc3oc2=O)cc1,-20%,/,/,/,/,-1%
Cc1c(-c2ccccc2)oc2c(C(=O)N3CCN(c4ccccc4F)CC3)cccc2c1=O,21µM*,6%,11%,12%,38,21µM*
Cc1cccc2c1NC(=O)C2=Nc1ccc(Cl)cc1,-13%,-4%,-17%,-11%,-4,-24%
